# Article PMC8384837, “Expanding the binding specificity for RNA recognition by a PUF domain”
# Residue numbers refer to the chain shown, from its start.
# How the values were obtained:
# Experiment in all cases: yeast three-hybrid, YBZ-1, SC-Leu-His + 0.5 mM 3-AT, 4 days
# Conditions in all cases: tags: N-Gal4 AD-HA kept; label: inside an RPR1-promoter hybrid RNA with tandem MS2 sites; ssRNA
# PUM1 PUF domain R6-MYR = biological target: T1, PUM1 PUF domain R6-MYR (Homo sapiens, UniProt Q14671 828-1176, N1043M;Q1047R)
# T1 sequence: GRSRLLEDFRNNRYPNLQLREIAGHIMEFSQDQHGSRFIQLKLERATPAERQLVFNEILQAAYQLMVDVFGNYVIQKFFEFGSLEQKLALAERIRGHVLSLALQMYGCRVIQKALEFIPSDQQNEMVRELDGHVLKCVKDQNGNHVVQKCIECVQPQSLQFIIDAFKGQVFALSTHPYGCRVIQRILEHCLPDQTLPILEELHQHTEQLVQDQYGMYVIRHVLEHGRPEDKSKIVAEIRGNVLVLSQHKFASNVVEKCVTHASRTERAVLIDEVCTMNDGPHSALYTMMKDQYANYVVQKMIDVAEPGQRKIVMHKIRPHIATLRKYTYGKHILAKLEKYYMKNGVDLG
# How it was run: (§1)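 Pumilio-1 PUF domain libraries, randomized at the three base-contacting residues of each repeat, were co-expressed with matching RNA elements from a centromeric plasmid in strain YBZ-1, which carries a LexA–MS2 coat fusion and a HIS3 reporter. Transformants grew for four days on SC-Leu (input) or on SC-Leu-His + 0.5 mM 3-AT (selection), and the repeat regions were PCR-amplified and Illumina-sequenced. The interaction score is the log change in variant frequency from input to selection. That logarithm is base 2, with a pseudocount of 1 where a variant was absent.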
# PUM1 PUF domain R6-SYA = biological target: T2, PUM1 PUF domain R6-SYA (Homo sapiens, UniProt Q14671 828-1176, N1043S;Q1047A)
# T2 sequence: T1 sequence with M216S, R220A
# How it was run: as §1
# PUM1 PUF domain R8-SWS = PUM1 PUF domain R8-SWS (Homo sapiens, UniProt Q14671 828-1176, N1122S;Y1123W;Q1126S)
# How it was run: as §1
# PUM1 PUF domain R5-GRG = PUM1 PUF domain R5-GRG (Homo sapiens, UniProt Q14671 828-1176, C1007G;Q1011G)
# How it was run: as §1
# PUM1 PUF domain R3-VRT = PUM1 PUF domain R3-VRT (Homo sapiens, UniProt Q14671 828-1176, C935V;Q939T)
# How it was run: as §1
# PUM1 PUF domain R3-YWG = PUM1 PUF domain R3-YWG (Homo sapiens, UniProt Q14671 828-1176, C935Y;R936W;Q939G)
# How it was run: as §1
# PUM1 PUF domain R3-FWA = PUM1 PUF domain R3-FWA (Homo sapiens, UniProt Q14671 828-1176, C935F;R936W;Q939A)
# How it was run: as §1
# PUM1 PUF domain R3-KRG = PUM1 PUF domain R3-KRG (Homo sapiens, UniProt Q14671 828-1176, C935K;Q939G)
# How it was run: as §1
# PUM1 PUF domain R4-CYG = PUM1 PUF domain R4-CYG (Homo sapiens, UniProt Q14671 828-1176, N971C;H972Y;Q975G)
# How it was run: as §1
# PUM1 PUF domain R7-RCG = PUM1 PUF domain R7-RCG (Homo sapiens, UniProt Q14671 828-1176, S1079R;N1080C;E1083G)
# How it was run: as §1
# PUM1 PUF domain R7-RVQ = PUM1 PUF domain R7-RVQ (Homo sapiens, UniProt Q14671 828-1176, S1079R;N1080V;E1083Q)
# How it was run: as §1
# PUM1 PUF domain R3-WWV = PUM1 PUF domain R3-WWV (Homo sapiens, UniProt Q14671 828-1176, C935W;R936W;Q939V)
# How it was run: as §1
# PUM1 PUF domain R3-LFM = PUM1 PUF domain R3-LFM (Homo sapiens, UniProt Q14671 828-1176, C935L;R936F;Q939M)
# How it was run: as §1
# PUM1 PUF domain R2-RRQ = PUM1 PUF domain R2-RRQ (Homo sapiens, UniProt Q14671 828-1176, N899R;Y900R)
# How it was run: as §1
# PUM1 PUF domain R5-DGA = PUM1 PUF domain R5-DGA (Homo sapiens, UniProt Q14671 828-1176, C1007D;R1008G;Q1011A)
# How it was run: as §1
# PUM1 PUF domain R5-HLK = PUM1 PUF domain R5-HLK (Homo sapiens, UniProt Q14671 828-1176, C1007H;R1008L;Q1011K)
# How it was run: as §1
# PUM1 PUF domain R5-RAA = PUM1 PUF domain R5-RAA (Homo sapiens, UniProt Q14671 828-1176, C1007R;R1008A;Q1011A)
# How it was run: as §1
# PUM1 PUF domain R1-YPR = PUM1 PUF domain R1-YPR (Homo sapiens, UniProt Q14671 828-1176, S863Y;R864P;Q867R)
# How it was run: as §1
# PUM1 PUF domain R5-FRY = PUM1 PUF domain R5-FRY (Homo sapiens, UniProt Q14671 828-1176, C1007F;Q1011Y)
# PUM1 PUF domain R5-FRY, sequence (Q14671 828-1176 C1007F/Q1011Y): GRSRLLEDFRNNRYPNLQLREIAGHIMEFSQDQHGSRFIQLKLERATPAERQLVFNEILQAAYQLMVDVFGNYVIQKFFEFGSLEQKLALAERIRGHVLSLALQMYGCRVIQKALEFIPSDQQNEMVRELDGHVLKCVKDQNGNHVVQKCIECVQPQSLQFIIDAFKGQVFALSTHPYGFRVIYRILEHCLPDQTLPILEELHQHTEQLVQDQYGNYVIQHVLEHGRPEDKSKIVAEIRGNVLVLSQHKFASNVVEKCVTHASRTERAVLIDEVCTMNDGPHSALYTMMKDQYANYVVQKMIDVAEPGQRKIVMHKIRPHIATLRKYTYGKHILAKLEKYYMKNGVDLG
# How it was run: as §1
# PUM1 PUF domain R5-FHE = PUM1 PUF domain R5-FHE (Homo sapiens, UniProt Q14671 828-1176, C1007F;R1008H;Q1011E)
# PUM1 PUF domain R5-FHE, sequence (Q14671 828-1176 C1007F/R1008H/Q1011E): as the sequence (Q14671 828-1176 C1007F/Q1011Y) above, with R181H, Y184E counted along it
# How it was run: as §1
sequence,measurement,setting,value
GGCUAGAACUAGUGGAUCCCCCGGCGCCCGGCGGCUCGAGCCCGGGUAAGUGCAAAUAGUCUGCAUGCCGCCGGGCGCCAUGCCUGCAGGUCGACUCUAGAAAACAUG,binding signal,PUM1 PUF domain R6-MYR,2.56 log2 enrichment (interaction score)
GGCUAGAACUAGUGGAUCCCCCGGCGCCCGGCGGCUCGAGCCCGGGUAAGUGUAAAUAGUCUGCAUGCCGCCGGGCGCCAUGCCUGCAGGUCGACUCUAGAAAACAUG,binding signal,PUM1 PUF domain R6-SYA,2.48 log2 enrichment (interaction score)
same,binding signal,PUM1 PUF domain R8-SWS,2.46 log2 enrichment (interaction score)
same,binding signal,PUM1 PUF domain R5-GRG,3.08 log2 enrichment (interaction score)
same,binding signal,PUM1 PUF domain R3-VRT,3.97 log2 enrichment (interaction score)
same,binding signal,PUM1 PUF domain R3-YWG,4.94 log2 enrichment (interaction score)
same,binding signal,PUM1 PUF domain R3-FWA,4.55 log2 enrichment (interaction score)
same,binding signal,PUM1 PUF domain R3-KRG,2.15 log2 enrichment (interaction score)
same,binding signal,PUM1 PUF domain R4-CYG,7.43 log2 enrichment (interaction score)
same,binding signal,PUM1 PUF domain R6-MYR,6.42 log2 enrichment (interaction score)
GGCUAGAACUAGUGGAUCCCCCGGCGCCCGGCGGCUCGAGCCCGGGUAAGUUUAAAUAGUCUGCAUGCCGCCGGGCGCCAUGCCUGCAGGUCGACUCUAGAAAACAUG,binding signal,PUM1 PUF domain R7-RCG,2.43 log2 enrichment (interaction score)
same,binding signal,PUM1 PUF domain R7-RVQ,3.81 log2 enrichment (interaction score)
GGCUAGAACUAGUGGAUCCCCCGGCGCCCGGCGGCUCGAGCCCGGGUAAGUGUAAGUAGUCUGCAUGCCGCCGGGCGCCAUGCCUGCAGGUCGACUCUAGAAAACAUG,binding signal,PUM1 PUF domain R3-WWV,4.18 log2 enrichment (interaction score)
same,binding signal,PUM1 PUF domain R3-YWG,6.77 log2 enrichment (interaction score)
same,binding signal,PUM1 PUF domain R3-LFM,5.47 log2 enrichment (interaction score)
GGCUAGAACUAGUGGAUCCCCCGGCGCCCGGCGGCUCGAGCCCGGGUAAGUGUGAAUAGUCUGCAUGCCGCCGGGCGCCAUGCCUGCAGGUCGACUCUAGAAAACAUG,binding signal,PUM1 PUF domain R5-GRG,3.07 log2 enrichment (interaction score)
GGCUAGAACUAGUGGAUCCCCCGGCGCCCGGCGGCUCGAGCCCGGGUAAGUGUAAAGAGUCUGCAUGCCGCCGGGCGCCAUGCCUGCAGGUCGACUCUAGAAAACAUG,binding signal,PUM1 PUF domain R2-RRQ,3.28 log2 enrichment (interaction score)
GGCUAGAACUAGUGGAUCCCCCGGCGCCCGGCGGCUCGAGCCCGGGUAAGCGUAAAUAGUCUGCAUGCCGCCGGGCGCCAUGCCUGCAGGUCGACUCUAGAAAACAUG,binding signal,PUM1 PUF domain R8-SWS,2.67 log2 enrichment (interaction score)
GGCUAGAACUAGUGGAUCCCCCGGCGCCCGGCGGCUCGAGCCCGGGUAAGUGUUAAUAGUCUGCAUGCCGCCGGGCGCCAUGCCUGCAGGUCGACUCUAGAAAACAUG,binding signal,PUM1 PUF domain R5-DGA,2.6 log2 enrichment (interaction score)
same,binding signal,PUM1 PUF domain R5-GRG,3.72 log2 enrichment (interaction score)
same,binding signal,PUM1 PUF domain R5-HLK,3.05 log2 enrichment (interaction score)
same,binding signal,PUM1 PUF domain R5-RAA,1.06 log2 enrichment (interaction score)
GGCUAGAACUAGUGGAUCCCCCGGCGCCCGGCGGCUCGAGCCCGGGUAAGUGUAAUUAGUCUGCAUGCCGCCGGGCGCCAUGCCUGCAGGUCGACUCUAGAAAACAUG,binding signal,PUM1 PUF domain R3-WWV,2.73 log2 enrichment (interaction score)
same,binding signal,PUM1 PUF domain R3-YWG,4.54 log2 enrichment (interaction score)
same,binding signal,PUM1 PUF domain R3-FWA,5.26 log2 enrichment (interaction score)
same,binding signal,PUM1 PUF domain R3-KRG,2.07 log2 enrichment (interaction score)
GGCUAGAACUAGUGGAUCCCCCGGCGCCCGGCGGCUCGAGCCCGGGUAAGUGUAAAUCGUCUGCAUGCCGCCGGGCGCCAUGCCUGCAGGUCGACUCUAGAAAACAUG,binding signal,PUM1 PUF domain R1-YPR,3.29 log2 enrichment (interaction score)
GGCUAGAACUAGUGGAUCCCCCGGCGCCCGGCGGCUCGAGCCCGGGUAAGUCUAAAUAGUCUGCAUGCCGCCGGGCGCCAUGCCUGCAGGUCGACUCUAGAAAACAUG,binding signal,PUM1 PUF domain R7-RVQ,1.92 log2 enrichment (interaction score)
GGCUAGAACUAGUGGAUCCCCCGGCGCCCGGCGGCUCGAGCCCGGGUAAGUGUAAAUUGUCUGCAUGCCGCCGGGCGCCAUGCCUGCAGGUCGACUCUAGAAAACAUG,binding signal,PUM1 PUF domain R1-YPR,5.44 log2 enrichment (interaction score)
GGCUAGAACUAGUGGAUCCCCCGGCGCCCGGCGGCUCGAGCCCGGGUAAGUGUCAAUAGUCUGCAUGCCGCCGGGCGCCAUGCCUGCAGGUCGACUCUAGAAAACAUG,binding signal,PUM1 PUF domain R5-GRG,0.84 log2 enrichment (interaction score)
same,binding signal,PUM1 PUF domain R5-FRY,2.31 log2 enrichment (interaction score)
same,binding signal,PUM1 PUF domain R5-FHE,4.41 log2 enrichment (interaction score)
same,binding signal,PUM1 PUF domain R5-RAA,2.68 log2 enrichment (interaction score)
